Measurements taken from ChEMBL document CHEMBL1157539, “Thousands of chemical starting points for antimalarial lead identification” (Nature, 2010).

How the values were obtained:
Format in all cases: functional
[1] = system: Plasmodium falciparum; test: GSK_TCMDC: Inhibition of Plasmodium falciparum 3D7 in whole red blood cells, using parasite LDH activity as an index of growth. Test compounds present at 2uM
[2] = system: Plasmodium falciparum; test: GSK_TCMDC: Inhibition of Plasmodium falciparum Dd2 in whole red blood cells, using parasite LDH activity as an index of growth. Test compounds present at 2uM
[3] = system: HepG2; test: GSK_TCMDC: Percent inhibition of human HepG2 cell line. Test compounds present at 10uM.

Row | SMILES | Inhibition [1] [%] | Inhibition [2] [%] | Inhibition [3] [%]
1 | O=C(/C=C/c1ccc(Cl)c(Cl)c1)NCCCCCN1CCC(NC(=S)Nc2ccc(Cl)cc2Cl)CC1 | 99 | 47 | 53
2 | c1ccc2c3c(ccc2c1)Sc1c(ccc2ccccc12)N3 | 92 | 31 | 0
3 | COc1cc2c(cc1N1CCN(C)CC1)N(C(=O)Nc1ccc(-c3ccncc3)c(Cl)c1Cl)CC2 | 100 | 4 | 10
4 | CCc1cc(OC)c(C(=O)NC2CCN(C[C@H](O)c3ccnc4ccc(OC)cc34)CC2)cc1Br | 98 | 56 | 6
5 | Cc1ccc(C(NC(=O)Cc2ccccc2)c2ccc3cccnc3c2O)cc1 (stereo not drawn) | 94 | 77 | 47
6 | CC(C)(C)c1ccc(CNCC(C)(C)c2nc(-c3ccnc(N)n3)c(-c3ccc(Cl)c(O)c3)[nH]2)cc1.Cl | 100 | 54 | 28
7 | c1cc(CNc2ncc(-c3ccsc3)c(-c3nccs3)n2)ccn1 | 89 | 81 | 18
8 | Cc1[nH]c(C)c(-c2ccc(-c3ccc(OC(F)(F)F)cc3)cc2)c(=O)c1Cl | 98 | 97 | 24
9 | O=C(NC1CCN(Cc2ccccc2)CC1)c1cccc(Nc2nc(-c3ccccc3)cs2)c1 | 84 | 3 | 70
10 | COc1cccc2cc(C(=O)N[C@@H](CC(C)C)C(=O)N[C@H](/C=N/NC(=O)Cc3cccnc3)CCc3ccccc3)oc12 | 82 | 54 | 6
11 | Cc1cc(N2CCCC2)nc(Nc2ccc(NC(=O)Nc3ccccc3)cc2)n1 | 99 | 100 | 35
